Each structure is given as a SMILES string. The whole screen tested about 6,700 compounds, of which about 20 (0.3%) were called active.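 Rule for the calls: active = mean percent activation in the counterscreen above 29.09%; inactive = the rest.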 Many of the other results were omitted from the sample, so actives are more common in it than they were.

Our source for the activation values is PubChem BioAssay AID1508611 (The Scripps Research Institute Molecular Screening Center, 2020).

The experiment deals with Glucose-dependent insulinotropic receptor (Homo sapiens) (UniProt Q8TDV5). Description: GPR119 activators in beta-arrestin cells, counter-screen for GPR151 activator project, cell-based, PathHunter beta-arrestin, luminescence, triplicate (AID 1508611).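 Note: counterscreen on off-target GPR119 to flag nonselective hits from the GPR151 activator screen.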 Particulars: 90 min, at 11.2 µM, stronger effect = higher value, 0 = compound-well median, 100 = enzyme-acceptor control. (A counterscreen serves to expose hits that act by an unwanted route or on another target.)
Sequence of Glucose-dependent insulinotropic receptor (Homo sapiens) (Q8TDV5 whole entry, looked up): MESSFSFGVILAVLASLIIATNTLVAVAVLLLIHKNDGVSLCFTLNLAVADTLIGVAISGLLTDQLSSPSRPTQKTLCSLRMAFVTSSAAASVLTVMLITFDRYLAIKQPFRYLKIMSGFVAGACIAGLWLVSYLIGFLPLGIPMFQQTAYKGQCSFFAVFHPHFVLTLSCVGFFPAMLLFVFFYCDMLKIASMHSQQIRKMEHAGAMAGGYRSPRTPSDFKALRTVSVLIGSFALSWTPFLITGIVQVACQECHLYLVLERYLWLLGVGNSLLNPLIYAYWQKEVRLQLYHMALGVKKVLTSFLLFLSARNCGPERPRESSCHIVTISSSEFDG
With `O=C(CN1C(=O)S/C(=C\c2ccc(Cl)s2)C1=O)Nc1ccccc1F`, the activation was -11% (inactive).

Turning to `Cc1[nH][nH]c(=O)c1C(c1ccc(-c2ccc(F)cc2[N+](=O)[O-])o1)c1c(C)[nH][nH]c1=O`, the activation is 9% (inactive).

Regarding `NC(=S)N/N=C/c1ccc([N+](=O)[O-])cc1`, the activation was 6.78% (inactive).

As for `COc1cccc(C(=O)NC(=S)Nc2ccc(OC)cc2OC)c1`, the activation was 5.05% (inactive).

Turning to `O=[N+]([O-])c1ccc2ncnc(Nc3cccc(C(F)(F)F)c3)c2c1`, the activation was 9% (inactive).

On to `COc1cc2nc(-c3cccc(C(C)=O)c3)nc(Nc3ccc(N4CCOCC4)cc3)c2cc1OC`, for which the activation was 1.25% (inactive).

For `COc1cccc(/C=C(\C#N)c2nc3ccc(C)cc3[nH]2)c1OC`, the activation was 17.6% (inactive).

As for `O=C(CSc1ccc(F)cc1)Nc1cccc2ccccc12`, the activation was -0.98% (inactive).

With `COc1ccc(C=C(C#N)C#N)c(CSc2ccccn2)c1`, the activation is 14.8% (inactive).

For `CO[C@@H]1COC(=O)[C@@H](C)COC(=O)[C@H](C)NC(=O)C/C=C/[C@H]1C`, the activation is 10.4% (inactive).

Regarding `COc1ccc(-c2cc(N)n(S(=O)(=O)c3ccccc3)n2)c(OC)c1`, the activation is -9.92% (inactive).

Take `CCOC(=O)c1cccc(NC(=O)CCCOc2ccc(OC)cc2)c1`: the activation was -2.39% (inactive).

Consider `CC(=O)Cn1c(=O)c2c(nc3n2CCCN3c2ccc(Br)cc2)n(C)c1=O`, for which the activation was 8.64% (inactive).

On to `COc1ccc(-c2noc(N3CCC(C(=O)NCCCN4CCN(C)CC4)CC3)n2)cc1`, for which the activation was 3.82% (inactive).

`CC(C)(C)OC(=O)N1CCC[C@H](Cn2cc(C(=O)O)nn2)C1`: the activation was 2% (inactive).

In the case of `C[C@H]1Cc2c(COc3ccccc3)nc3c(c2CO1)CN(C(=O)NCc1ccco1)CC3`, the activation is 9.06% (inactive).

With `CC(C)c1ccc(Nc2nccn3c(-c4cccc(CO)c4)cnc23)cc1`, the activation was 15.7% (inactive).

As for `Cc1nc(-c2cccc(NC(=O)C3CC(=O)c4ccccc43)c2)cs1` (stereo not given), the activation was 4.74% (inactive).

`CCOc1ccc(/C=C2N=C(/C=C/c3cccc(Cl)c3Cl)OC\2=O)cc1`: the activation is 0.65% (inactive).

In the case of `O=C(Cc1cccs1)Nn1c(-c2cccc([N+](=O)[O-])c2)nc2ccccc2c1=O`, the activation is 13.2% (inactive).

With `O=C(CN1C(=O)CCC1=O)Nc1ccc(S(=O)(=O)N2CCOCC2)cc1`, the activation is 9.75% (inactive).

Consider `CCCCOC(=O)C1=C(C)NC2=C(C(=O)CCC2)C1c1cccc([N+](=O)[O-])c1` (stereo not given), for which the activation is -13.7% (inactive).

In the case of `O=C(CC12CC3CC(CC(C3)C1)C2)Nc1ccc2oc(=O)ccc2c1`, the activation was -8.76% (inactive).

For `O=CN1CCN(CCC(=O)Nc2ccccc2)CC1`, the activation was -6.54% (inactive).

For `Cc1ccc2cc(C#N)c(SCCO)nc2c1`, the activation is -5.53% (inactive).

On to `COc1ccc(C2=NN(C(=O)c3cc(OC)c(OC)c(OC)c3)C(c3ccc(Cl)cc3)C2)cc1OC` (stereo not given), for which the activation was 10.6% (inactive).

Turning to `O=C(O)COc1ccc(N2C(=O)C(=O)/C(=C(\O)c3ccccc3)C2c2ccc(Cl)cc2Cl)cc1` (stereo not given), the activation was 1.15% (inactive).

For the compound `Cc1ccc(C(C)C)c(OCCCn2ccnc2)c1`, the activation was 0.47% (inactive).

Take `CC1CCN(C(=O)C(NS(=O)(=O)c2ccc3c(c2)oc(=O)n3C)C(C)C)CC1` (stereo not given): the activation is 6.52% (inactive).

As to `O=C(CC1C(=O)NCCN1C(=O)c1ccc([N+](=O)[O-])cc1)Nc1cccc(Cl)c1` (stereo not given), the activation is 8.78% (inactive).

Take `CCOC(=O)c1cc2cc(-c3c(C)oc4cc(OC(C)=O)ccc4c3=O)ccc2o1`: the activation is -2.06% (inactive).

Take `O=C(c1ccccc1)N1CCCCC(Sc2ncnc3sc4c(c23)CCCC4)C1=O` (stereo not given): the activation is 0.65% (inactive).

For the compound `O=C(C(Cc1ccccc1)N1C(=O)C2C3c4ccccc4C(c4ccccc43)C2C1=O)N1CCOCC1` (stereo not given), the activation is 7.72% (inactive).

On to `COc1cccc(C2SCC(=O)N2c2cccc(C)c2)c1OC` (stereo not given), for which the activation was 13.2% (inactive).

As to `COc1ccc(C2(C)NC(=O)N(CC(=O)Nc3ccc4ccccc4c3)C2=O)cc1` (stereo not given), the activation was 5.1% (inactive).

Turning to `COc1ccccc1C(=O)N/C(=C\c1ccc2c(c1)OCO2)C(N)=O`, the activation was 4.53% (inactive).

For the compound `O=C(/C=C/Nc1ccccc1NS(=O)(=O)c1ccc([N+](=O)[O-])cc1)c1ccco1`, the activation is -7.75% (inactive).

In the case of `O=C(CCc1ccccc1)Nc1cccc(C(=O)N2CCOCC2)c1`, the activation is -6.29% (inactive).

Regarding `COc1ccccc1C1CCCN1C(=O)C1CCN(c2nc(C)c3ccccc3n2)CC1` (stereo not given), the activation is 0.39% (inactive).

For the compound `c1ccc(-c2ccc(OCCCNCCN3CCOCC3)cc2)cc1`, the activation is -6.67% (inactive).

With `C=C(C)CSc1nc2sc3c(c2c(=O)n1-c1ccc(OC)cc1)CC(C)(C)OC3`, the activation was 13.8% (inactive).

With `COC(=O)[C@@H]1CC[C@H](C)[C@@H](c2ccc(C)cc2)N1C(=O)c1ccc(/C=N/O[C@H](C)c2cn([C@@H]3COC[C@H]3O)nn2)cc1`, the activation is -5.11% (inactive).

For `CCc1ccc(-c2ccc(C3CCC(CC)CC3)cc2)nc1` (stereo not given), the activation was -6.15% (inactive).

Regarding `COc1ccc(OC)c(NC(=S)Nc2ccccn2)c1`, the activation was -19.3% (inactive).

With `CN(Cc1nc(-c2ccc3c(c2)OCO3)no1)C1CCCc2ccccc21` (stereo not given), the activation is 0.92% (inactive).

With `COc1ccc(N2C(=O)C(Cl)=C(Nc3ccc(C)cc3)C2=O)cc1`, the activation was 9.02% (inactive).

For `CC(C)(C)NC(=O)Cc1coc2ccc3ccccc3c12`, the activation was -5.33% (inactive).

Regarding `COc1cccc(/C=C2/C(=O)NC(=O)N(c3ccccc3F)C2=O)c1`, the activation is 15.2% (inactive).

Regarding `c1cncc(Nc2nc(NC3CC3)c3ncn(C4CCCCC4)c3n2)c1`, the activation was -7.65% (inactive).

For the compound `CN1C(=O)c2ccc(N3C(=O)c4cccc([N+](=O)[O-])c4C3=O)cc2C1=O`, the activation was -8.76% (inactive).

`COC(=O)NNC(=S)Nc1cc(S(=O)(=O)N(C)C)ccc1C`: the activation was -12.9% (inactive).

On to `CCc1ccc(S(=O)(=O)NCCOc2cc(N3CCOCC3)ncn2)cc1`, for which the activation is 0.5% (inactive).

Turning to `CCCN1C(=O)c2ccc(C(=O)Nc3ccc(C(C)=O)cc3)cc2C1=O`, the activation was 0.52% (inactive).

As to `CCOC(=O)c1cccc(NC(=O)/C=C/c2ccccc2)c1`, the activation is 2.43% (inactive).

`COc1ccc([N+](=O)[O-])cc1NC(=O)C1CC(Cl)=CCC1C(=O)O` (stereo not given): the activation is -0.8% (inactive).

As to `Cc1ccccc1CC1(CO)CCCN(Cc2ccncc2)C1` (stereo not given), the activation was -3.82% (inactive).

For the compound `O=C(Nc1ccc(NC(=O)c2cccc3c(Br)cccc23)cc1)c1ccco1`, the activation was 16.8% (inactive).

On to `CCOc1ccc(NC(=O)N2CCN(CC)CC2)cc1`, for which the activation was 6.5% (inactive).

With `CC(C)n1c(Nc2ccc3ncccc3c2)nc2c(NC3CC3)ncnc21`, the activation is 3.65% (inactive).

As to `COCCn1c(C)cc(C(=O)CSc2nnc(-c3ccccc3)o2)c1C`, the activation was 0.76% (inactive).

As to `Cc1nc2nc(SCc3ccc([N+](=O)[O-])cc3)nn2c(C)c1Cc1c(F)cccc1Cl`, the activation was 15.8% (inactive).

For `CCCCc1ccc(N=Cc2nc(-c3cccc4ccccc34)oc2O)cc1`, the activation was -7.98% (inactive).

As to `O=C(CCn1cnc2c(cnn2-c2ccc(F)cc2)c1=O)NCCC1=CCCCC1`, the activation was 1.14% (inactive).

`CCOc1ccc(NC(=O)COc2cccc(C)c2C)cc1`: the activation was 6% (inactive).

Take `COC(=O)CN1C=C(C(=O)OC)C(c2ccc(OC)c(O)c2)C(C(=O)OC)=C1`: the activation was 20.6% (inactive).

Turning to `COCCNC(=S)N1CCN(c2ccccc2OC)CC1`, the activation is -11.2% (inactive).

As for `O=C(Nc1ccc2[nH]ncc2c1)N1CCCNCC1`, the activation is 3.8% (inactive).

Regarding `O=S(=O)(c1ccc(F)cc1)N1CCN(CCCc2ccccc2)CC1`, the activation was 15.2% (inactive).

As to `COCCNC(=O)CSc1nccn1Cc1ccco1`, the activation is 5.14% (inactive).

For `CCOc1cc(C2C3=C(CCCC3=O)NC3=C2C(=O)CCC3)cc(Br)c1OCC`, the activation was 8.25% (inactive).

`COc1ccc2c(c1)C=C(CN1CCN(CC3CCCCC3)C(CCO)C1)CO2` (stereo not given): the activation was 10.3% (inactive).

For the compound `C=CCNC(=O)C(=O)NCC1OCCCN1S(=O)(=O)c1ccccc1` (stereo not given), the activation was -6.88% (inactive).

As for `CC(=O)Nc1nc(C(=O)Nc2nc(-c3sc(C)nc3C)cs2)cs1`, the activation is 13.5% (inactive).

In the case of `CCN(CC)S(=O)(=O)c1ccc(C)c(NS(=O)(=O)c2cccc(C#N)c2)c1`, the activation is -6.36% (inactive).

Consider `Cc1ccc(C2=NC(c3cc(Br)ccc3F)NC(c3cc(Cl)ccc3O)C2)cc1` (stereo not given), for which the activation is 6.67% (inactive).

Take `COc1ccc(C(=O)Nc2ccc(S(=O)(=O)NC(C)C)cc2)cc1`: the activation is 13.4% (inactive).

`CC(C(=O)NCCN1CCOCC1)n1c2ccccc2c2cn[nH]c(=O)c21` (stereo not given): the activation was 5.53% (inactive).

For the compound `CCSc1nc2sccn2c(=O)c1C(=O)NC(Cc1ccccn1)C(F)(F)F` (stereo not given), the activation is -3.52% (inactive).

On to `CC(C)C(=O)NNS(=O)(=O)c1ccc([N+](=O)[O-])cc1`, for which the activation is 0.04% (inactive).

On to `Cn1c(=O)c2c(nc(SCC(=O)O)n2Cc2ccc(F)cc2)n(C)c1=O`, for which the activation was -2.28% (inactive).

On to `COc1cc(NC(=O)c2sc3ncnc(N4CCCCC4)c3c2C)cc(OC)c1OC`, for which the activation is 0.56% (inactive).

In the case of `CCCCOc1ccccc1CNCC`, the activation was 0.16% (inactive).

Consider `O=C(Nc1cccc(N2CCC(NCc3ccon3)CC2)c1)c1cccnc1`, for which the activation was 18.2% (inactive).

Take `COc1cc(Nc2ccnc(Nc3ccc(N4CCOCC4)cc3)n2)cc(OC)c1OC`: the activation was 31.6% (active).

As for `Cc1nnc(SCC(=O)NCc2ccccc2)s1`, the activation is -8.49% (inactive).

Consider `Cc1cc(Nc2ccc(F)cc2)n2cnnc2n1`, for which the activation was -9.37% (inactive).

`Cc1cccc(-n2nc3c(c2NC(=O)CCC2CCCCC2)CS(=O)(=O)C3)c1C`: the activation is 7.21% (inactive).

Consider `CCN(CC)c1nc(Nc2ccccc2)nc(Nc2ccccc2)n1`, for which the activation was 5.68% (inactive).

Take `COc1ccc(C(=O)Cc2cc3ccccc3oc2=O)c(OC)c1`: the activation is -8.7% (inactive).

As to `COCC(=O)Nc1c(I)c(C(=O)NCC(O)CO)c(I)c(C(=O)N(C)CC(O)CO)c1I` (stereo not given), the activation is -9.51% (inactive).
